# Experimental data taken from PubChem BioAssay AID1347417 (National Center for Advancing Translational Sciences (NCATS), 2020).
# Hit rate of the full screen: of about 120,000 compounds, about 5,300 (4.4%) were called active. Not shown: some 22% with an inconclusive outcome. Calls follow the shape of the dose curve; as a rule, active = well fitted inhibition curve with a large enough effect; inconclusive = small, poorly fitted or top-dose-only effect; inactive = no such curve, though single readings can be large or run the other way. What follows is part of a selection rich in actives, with near analogues and random picks from the rest. Where a call stands in place of a potency, no number is given.
# Assay: qHTS Primary assay for Inhibitors of Plasmodium falciparum Dd2 growth in vitro; also: nearly all actives have a fitted effect of over 65% in size
# Conditions: P. falciparum Dd2 growth, SYBR Green, 72 h; series mostly up to 28.9 µM
# Outline: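 Infected erythrocytes (Dd2, 0.3% parasitemia, 2.5% hematocrit final) are added to compound in RPMI-1640/Albumax II medium, grown 72 h at 37C in low oxygen, then lysed with saponin/Triton-X containing SYBR Green and read by fluorescence.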
# Potency is read from the fitted curve at half-maximal effect.
SMILES,Potency,"activity, negative = inhibition"
Cc1nc([C@@H]2CN(C(=O)CCCc3nc4ccccc4s3)C[C@H]2C(N)=O)n[nH]1,inactive,–
COCCNC(=O)[C@@H]1C[C@@H](O)CN1C1CCN(C(=O)CCc2ccccc2)CC1,inactive,–
O[C@@H]1C[C@@H](c2nc(Cc3ccc(F)cc3Cl)no2)N(Cc2ncc[nH]2)C1,–,-8.76% [at 44.1 µM] (inactive)
COc1ccccc1-c1cc(C(F)(F)F)nc(S(=O)(=O)CCCC(=O)Nc2ccc(F)cc2F)n1,8910 nM (active),–
CCN(CC)CCCNC(=O)c1cn(C)c2ccc(S(=O)(=O)N(C)C3CCCCC3)cc2c1=O,inactive,–
COc1ccc(-c2cn3c(n2)sc2cc(C(=O)Nc4ccc(F)cc4)ccc23)cc1,inactive,–
O=C(Nc1ccc(Cl)cc1)c1nc2c(o1)CCN(Cc1ccsc1)CC2,inactive,–
COc1ccc(Cl)cc1S(=O)(=O)N1CCCC(CNC(=O)c2ccco2)C1 (configuration not stated),inactive,–
Cc1ccc(NC(=O)c2cnc(-c3ccccc3)nc2-c2ccncc2)cc1C,inactive,–
COc1cc2c(cc1OCc1ccncc1)NC(=O)C21CCN(c2ncccn2)CC1,inactive,–
CCN1CCN(CCCNC(=O)c2ccc3c(c2)sc2nc(-c4ccc(OC)cc4)cn23)CC1,3160 nM (active),–
C[S+](=O)([O-])N1CCC(Cn2ccc3c(N4CCOCC4)nc(-c4cccc(O)c4)cc32)CC1,inactive,–
CCC(=O)Nc1ccc2nnc(-c3ccc(C(=O)Nc4ccc(OC)cc4)cc3)n2c1,708 nM (active),–
O=C(NCCc1noc(C2CC2)n1)c1ccc2c(c1)OCO2,inactive,–
O=C(CCC1CCCN(S(=O)(=O)c2ccc(F)cc2)C1)NC1CCS(=O)(=O)C1 (configuration not stated),inactive,–
COCCNS(=O)(=O)c1cc(-c2nn3c(C)nnc3c3ccccc23)ccc1C,inactive,–
COc1cccc(CC(=O)N2CCN(c3cc(-c4cccs4)[nH]n3)CC2)c1,inactive,–
COc1ccc(NC(=O)Cn2c(=O)n(-c3ccccc3)c(=O)c3c2cc(C)n3C)cc1,inactive,–
CCOc1ccc(C(=O)N2CCN(CCc3ccccn3)CC2)cc1,2820 nM (active),–
CC(C)c1ccc(CNC(=O)c2noc(-c3ccc[nH]c3=O)n2)cc1,inactive,–
C=CCNC(=O)N1CC[C@H]2CC(=O)N(c3ccccc3)CC[C@H]2C1,–,-10.2% [at 44.1 µM] (inactive)
O=C(c1ccoc1)N1CCC(N2CC3CC(C2)[C@H]2CCCC(=O)N2C3)CC1 (some centres not stated),inactive,–
CCNS(=O)(=O)c1cc(-c2nnc(Nc3cccc(C(F)(F)F)c3)c3ccccc23)ccc1C,inactive,–
CCc1cc2c(-c3ccccc3)cc(=O)oc2c2c1OCN(Cc1ccc(C)cc1)C2,2240 nM (active),–
O=C(CCc1cc(Cl)no1)N1CCCC(c2nc(C3CCOCC3)no2)C1 (configuration not stated),inactive,–
CC(C)(C)c1ccnc(N[C@H]2CO[C@H]3[C@@H]2OC[C@H]3OC(=O)Nc2cccc(C(F)(F)F)c2)n1,inactive,–
Cc1cccc2nnc(N3CCN(C(=O)c4ccc(F)c(F)c4)CC3)n12,inactive,–
